PubChem BioAssay (Tox21)
Records with an inconclusive call do not appear. The source made the active and inactive calls. Calls come from the whole dose curve; as a rule, active = well fitted curve in the direction sought with a large enough effect in the repeat runs; inconclusive = weak or mixed curves; inactive = no such curve, though single readings can be large; an effect the other way counts as inactive or inconclusive.

Target: Nuclear receptor subfamily 1 group I member 2 (Rattus norvegicus) (UniProt Q9R1A7)
Test: Rat pregnane X receptor (rPXR) activation by small molecules, qHTS assay (AID 1346983); note: nearly all actives have a fitted effect of over 20% in size
Conditions: rPXR luciferase reporter cells, One-Glo luminescence, 24 h; max activation: active compounds read high
How it was run: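 Cell-based rPXR luciferase reporter assay, 2,000 cells per well, rested 5hr at 37 C before compound addition in DMSO, then 24 hr at 37 C. One-Glo reagent was added and luminescence read after 30 min at room temperature.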
% is set by controls: 0 for no effect and ±100 for the full control effect; potency is the fitted concentration of half-maximal effect.

Sequence of Nuclear receptor subfamily 1 group I member 2 (Rattus norvegicus) (Q9R1A7 whole entry, looked up): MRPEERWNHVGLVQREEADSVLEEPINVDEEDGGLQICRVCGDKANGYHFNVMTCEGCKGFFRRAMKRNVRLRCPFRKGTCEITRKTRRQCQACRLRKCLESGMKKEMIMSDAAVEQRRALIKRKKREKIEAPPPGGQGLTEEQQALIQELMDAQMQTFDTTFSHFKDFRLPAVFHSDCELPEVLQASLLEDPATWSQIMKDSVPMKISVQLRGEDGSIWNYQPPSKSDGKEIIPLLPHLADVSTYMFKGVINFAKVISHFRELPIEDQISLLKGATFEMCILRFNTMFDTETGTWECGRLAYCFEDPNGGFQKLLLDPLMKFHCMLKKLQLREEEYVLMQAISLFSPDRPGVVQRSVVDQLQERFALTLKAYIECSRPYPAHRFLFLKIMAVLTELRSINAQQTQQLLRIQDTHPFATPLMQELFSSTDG

| Compound | max activation | Potency |
| --- | --- | --- |
| CN1CCN(C2=Nc3cc(F)ccc3Cc3ccccc32)CC1 | 2.35% (inactive) |  |
| C[C@@H](N)C(=O)O | -2.77% (inactive) |  |
| CCN(CCCc1ccccc1)CCCc1ccccc1 | -0.276% (inactive) |  |
| CCc1nnc(NS(=O)(=O)c2ccc(N)cc2)s1 | -2.73% (inactive) |  |
| C=CCc1cc(OC)c(O)c(C(=O)NCCO)c1 | -0.885% (inactive) |  |
| COc1ccc2nc(NC(=O)Nc3ccccc3)sc2c1 |  | 0.199 µM (active) |
| CCc1cc(Cl)c(OC)c(C(=O)NC[C@@H]2CCCN2CC)c1O | -0.901% (inactive) |  |

Target: Nuclear receptor subfamily 1 group I member 2 (Homo sapiens) (UniProt O75469)
Test: CYP3A4 induction through human pregnane X receptor (PXR) by small molecules, qHTS assay (AID 1346984); note: nearly all actives have a fitted effect of over 40% in size
Conditions: DPX-2 HepG2 PXR, CYP3A4-luciferin luminescence, 24 h; series mostly up to 46.1 µM; activation: at the top concentration
How it was run: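 DPX-2 cells (HepG2 co-transfected with PXR and CYP3A4 promoter-luciferase) treated with compounds 24 h at 37C; luciferin-IPA CYP3A4 substrate 3uM final added for 3 h, then One-Glo; luminescence read. qHTS format.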

| Compound | Potency | activation |
| --- | --- | --- |
| CN1CCN(C2=Nc3cc(F)ccc3Cc3ccccc32)CC1 | 25.1 µM (active) |  |
| C[C@@H](N)C(=O)O |  | -11.4% (inactive) |
| CCCCC(=O)O[C@]1(C(=O)CO)[C@H](C)C[C@H]2[C@@H]3CCC4=CC(=O)C=C[C@]4(C)[C@@]3(F)[C@@H](O)C[C@@]21C |  | 20% (inactive) |
| CCN(CCCc1ccccc1)CCCc1ccccc1 |  | -2.77% [at 20.6 µM] (inactive) |
| CCc1nnc(NS(=O)(=O)c2ccc(N)cc2)s1 |  | -12.1% (inactive) |
| C=CCc1cc(OC)c(O)c(C(=O)NCCO)c1 |  | -7.73% (inactive) |
| CN(CCCN1c2ccccc2CCc2ccccc21)CC(=O)c1ccc(Cl)cc1 | 25.1 µM (active) |  |
| CCc1cc(Cl)c(OC)c(C(=O)NC[C@@H]2CCCN2CC)c1O | 15.8 µM (active) |  |

Target: Nuclear receptor subfamily 1 group I member 2 (Homo sapiens) (UniProt O75469)
Test: Human pregnane X receptor (PXR) activation by small molecules, qHTS assay (AID 1346985); note: nearly all actives have a fitted effect of over 40% in size
Conditions: DPX-2 HepG2 CYP3A4-luciferase, 24 h; series mostly up to 38.3 µM; activation: at the top concentration
How it was run: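 DPX-2 cells (HepG2 co-transfected with a PXR response element and a CYP3A4-promoter luciferase construct) were seeded at 2,000 per well, rested 5 hr at 37C, then exposed to DMSO-dissolved compounds for 24 hr. Activation was read as luciferase luminescence.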

| Compound | Potency | activation |
| --- | --- | --- |
| CN1CCN(C2=Nc3cc(F)ccc3Cc3ccccc32)CC1 | 22.4 µM (active) |  |
| C[C@@H](N)C(=O)O |  | -4.82% (inactive) |
| CCN(CCCc1ccccc1)CCCc1ccccc1 |  | 17.1% [at 17.1 µM] (inactive) |
| CCc1nnc(NS(=O)(=O)c2ccc(N)cc2)s1 |  | -3.88% (inactive) |
| C=CCc1cc(OC)c(O)c(C(=O)NCCO)c1 |  | -3.87% (inactive) |
| CN(CCCN1c2ccccc2CCc2ccccc21)CC(=O)c1ccc(Cl)cc1 | 22.4 µM (active) |  |
| CCc1cc(Cl)c(OC)c(C(=O)NC[C@@H]2CCCN2CC)c1O | 25.1 µM (active) |  |

Target: Cytochrome P450 2D6 (Homo sapiens) (UniProt P10635)
Test: Cytochrome P450 Family 2 Subfamily D Member 6 (CYP2D6) small molecule antagonists: luciferase reporter qHTS assay (AID 1671196); note: nearly all actives have a fitted effect of over 50% in size
Conditions: P450-Glo CYP2D6 enzyme assay, luciferin luminescence, 1 h; series mostly up to 115 µM; activity change, negative = inhibition: at the top concentration
How it was run: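 CYP2D6 enzyme–substrate mix was held with compound for 10 min at room temperature, then NADPH regeneration solution was added and the reaction ran 1 h at room temperature. Luciferin product was detected by luminescence after 20 min with detection reagent.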

Sequence of Cytochrome P450 2D6 (Homo sapiens) (P10635 whole entry, looked up): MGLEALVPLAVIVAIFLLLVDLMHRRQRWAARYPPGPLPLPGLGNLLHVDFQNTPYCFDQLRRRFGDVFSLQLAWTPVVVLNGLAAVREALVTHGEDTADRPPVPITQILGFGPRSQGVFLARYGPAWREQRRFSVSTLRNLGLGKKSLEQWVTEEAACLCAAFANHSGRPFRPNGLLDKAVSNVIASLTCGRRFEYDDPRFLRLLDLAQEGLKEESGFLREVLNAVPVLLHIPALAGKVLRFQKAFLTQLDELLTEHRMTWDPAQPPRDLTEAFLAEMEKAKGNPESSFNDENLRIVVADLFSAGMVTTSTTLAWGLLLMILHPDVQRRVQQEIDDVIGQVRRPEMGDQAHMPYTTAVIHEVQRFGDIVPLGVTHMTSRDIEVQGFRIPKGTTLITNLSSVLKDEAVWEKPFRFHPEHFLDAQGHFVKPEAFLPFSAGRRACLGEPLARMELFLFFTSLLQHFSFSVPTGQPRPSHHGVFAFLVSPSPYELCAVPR

| Compound | activity change, negative = inhibition | Potency |
| --- | --- | --- |
| O=C(O)CN(CCN(CC(=O)O)CC(=O)O)CCN(CC(=O)O)CC(=O)O | -5.69% [at 23.6 µM] (inactive) |  |
| CN1CCN(C2=Nc3cc(F)ccc3Cc3ccccc32)CC1 |  | 4.9 µM (active) |
| Nc1ccc(Oc2ccc(N)c(N)c2)cc1 |  | 5.64 µM (active) |
| COc1cc2c(cc1N)oc1ccccc12 |  | 7.25 µM (active) |
| C[C@@H](N)C(=O)O | 0.368% [at 53 µM] (inactive) |  |
| Nc1ccc2ccccc2c1S(=O)(=O)O |  | 32.4 µM (active) |
| NC(=O)NS(=O)(=O)c1ccc(Cl)cc1 | -8.55% [at 53 µM] (inactive) |  |
| CCN(CCCc1ccccc1)CCCc1ccccc1 |  | 0.871 µM (active) |
| O=C(O)[C@@H](O)[C@H](O)[C@H](O)[C@@H](O)C(=O)O | -7.45% [at 53 µM] (inactive) |  |
| CCOc1ccc(NS(=O)(=O)c2ccc(N)cc2)nn1 | -8.19% [at 53 µM] (inactive) |  |
| CCCCCCn1c(=O)c2c(ncn2C)n(C)c1=O | -3.52% [at 53 µM] (inactive) |  |
| CC(C)c1ccccc1 | -16.7% (inactive) |  |
| CCCc1c2oc(C(=O)O)cc(=O)c2cc2c(=O)cc(C(=O)O)n(CC)c12 | 2.01% [at 53 µM] (inactive) |  |
| N#CSCC(=O)O | -4.23% [at 53 µM] (inactive) |  |
| CC(C)CCCCCCc1ccc(OCCOCCO)cc1 | -9.73% (inactive) |  |
| CCCCCCCCCC#N | -7.85% (inactive) |  |
| CCc1nnc(NS(=O)(=O)c2ccc(N)cc2)s1 | 2.54% [at 53 µM] (inactive) |  |
| CC(=O)O[C@H]1CC[C@@]2(C)C(=CC[C@@H]3[C@@H]2CC[C@]2(C)C(C(C)=O)=CC[C@@H]32)C1 | -3.29% [at 53 µM] (inactive) |  |
| COc1ccc2nc(NC(=O)Nc3ccccc3)sc2c1 | -17.1% [at 53 µM] (inactive) |  |
| O=C1Nc2ccc([N+](=O)[O-])cc2C1=O |  | 7.09 µM (active) |
| Cc1nc(N)nc(N)c1-c1ccc(Cl)c(Cl)c1 |  | 2.19 µM (active) |
| CC(C)OC(C)C | 1.7% (inactive) |  |
| O=C(O[C@@H](C(=O)O)[C@@H](OC(=O)c1ccccc1)C(=O)O)c1ccccc1 |  | 40.6 µM (active) |
| Cc1ccc([N+](=O)[O-])c(N)c1 | -15% (inactive) |  |
| CCC(=O)c1ccc2c(c1)N(CCCN(C)C)c1ccccc1S2 |  | 1.1 µM (active) |
| CCCCCCCOC(=O)CCC |  | 20 µM (active) |
| OCc1c2ccccc2cc2ccccc12 | -19.4% (inactive) |  |
| CN(CCCN1c2ccccc2CCc2ccccc21)CC(=O)c1ccc(Cl)cc1 |  | 7.76 µM (active) |
| CCc1cc(Cl)c(OC)c(C(=O)NC[C@@H]2CCCN2CC)c1O |  | 0.617 µM (active) |
| CCCCNC(=S)NCCCC |  | 1.42 µM (active) |
